Assay results published in PubChem BioAssay (Tox21).
The source made the active and inactive calls. The call rests on the fitted dose curve; in most records, active means well fitted activation curve with a large enough effect in the repeat runs; inconclusive means weak or mixed curves; inactive means flat fitted curve, though single readings scatter.

Assay: A CellTox Green Cytotoxicity Assay to monitor cytotoxicity in HepG2 cells - 0 hour (AID 1224882); further: nearly all actives have a fitted effect of over 35% in size
Details: CellTox Green fluorescence; series mostly up to 76.8 µM
Description: National Center for Advancing Translational Sciences [NCATS]
NIH Chemical Genomics Center [NCGC]
U.S. Environmental Protection Agency [EPA]
National Institutes of Environmental Health Sciences [NIEHS]
National Toxicology Program [NTP]
Cell-based models are critical for drug discovery. Determining the natural cytotoxic effects resulting from test compounds is an essential research activity. A CellTox Green Cytotoxicity Assay to monitor cytotoxicity in real time of continues cell culture during 40 hours of the compound treatment was used to screen Tox21 10K library compounds in HepG2 cells. CellTox Green Cytotoxicity Assay is a nonlytic, homogeneous, biofluorescent method to measure cytotoxicity in cell culture after experimental manipulation. The assay system uses a proprietary asymmetric cyanine dye that is excluded from viable cells but preferentially stains the dead cell's DNA. […] Viable cells produce no appreciable increases in fluorescence. Therefore, the fluorescence signal produced by the binding interaction with dead cell DNA is proportional to cytotoxicity.
The mixture of HepG2 cell suspension and reagents were dispensed at 600cells/6 ul/well in 1536-well tissue culture treated black solid bottom plates using a Multidrop dispenser. After the assay plates were incubated at a 37 C/5% CO2 incubator for 5 hours, 23 nL of compounds dissolved in DMSO, positive and negative controls was transferred to the assay plate by a pintool work station. The plates were incubated at 37 C for 40 hours. The fluorescence intensity were measured at 0h, 8h, 16h, 24h, 32h and 40h time points using ViewLux plate reader during compound treatment.

| SMILES | outcome |
| --- | --- |
| O=C(Nc1ccccc1)c1ccccc1I | inactive |
| COc1ccc2c(c1OC)CN1CCc3cc4c(cc3C1C2)OCO4 (stereo not given) | inactive |
| Cc1ncc2n1-c1ccc(Cl)cc1C(c1ccccc1F)=NC2 | inactive |
| C[C@]12CC[C@H]3[C@@H](CCC4=CC(=O)CC[C@@]43C)[C@@H]1CC[C@@H]2C(=O)O | inactive |
| C#CCN1C(=O)COc2cc(F)c(N3C(=O)C4=C(CCCC4)C3=O)cc21 | inactive |
| Cc1cccc(C#N)c1 | inactive |
| CC(C)CP(=S)(S)CC(C)C | inactive |
| CC(C)(C)NCC(O)c1cc(Cl)c(N)c(Cl)c1 (stereo not given) | inactive |
| CC1(C(=O)Nc2ccc(O)c(Cl)c2Cl)CCCCC1 | inactive |
| c1cc[c]([Hg][c]2ccccc2)cc1 | inactive |
| OCCSCSCCO | inactive |
| COC(=O)C1=CCCN(C)C1 | inactive |
| CCOP(=S)(OCC)SCSc1ccc(Cl)cc1 | inactive |
| CC(C(=O)c1ccccc1)N(C)C (stereo not given) | inactive |
| Cc1coc2c1CCC(C)C2 (stereo not given) | inactive |
| Fc1ccc(C2(Cn3cncn3)OC2c2ccccc2Cl)cc1 (stereo not given) | inactive |
| NC(=O)c1cc([N+](=O)[O-])cc([N+](=O)[O-])c1 | inactive |
| CCC#N | inactive |
| O=NN1CCCCC1 | inactive |
| CCCCOC(=O)c1ccccc1N | inactive |

| SMILES | outcome |
| --- | --- |
| CC(C)(C)C(=O)C(Oc1ccc(Cl)cc1)n1cncn1 (stereo not given) | inactive |
| CCC(=O)C(CCN(C)C)(c1ccccc1)c1ccccc1 | inactive |
| CSc1nc(N=[N+]=[N-])nc(NC(C)C)n1 | inactive |
| CC1(C)COP(Oc2ccccc2)OC1 | inactive |
| COC(=O)c1ccccc1S(=O)(=O)NC(=O)N(C)c1nc(C)nc(OC)n1 | inactive |
| c1cc2c(c(N3CCNCC3)c1)OCCO2 | inactive |
| CCCCP(CCCC)CCCC | inactive |
| CC(N)=S | inactive |
| CCOP(=O)(N=C1SCCS1)OCC | inactive |
| COc1cc(OC)nc(Oc2cccc(Oc3nc(OC)cc(OC)n3)c2C(=O)O)n1 | inactive |
| O=C(Nc1ccccc1)N(Cc1ccc(Cl)cc1)C1CCCC1 | inactive |
| CC(=O)CC(c1ccc(Cl)cc1)c1c(O)c2ccccc2oc1=O (stereo not given) | inactive |
| CCC1(c2ccccc2)C(=O)N=C(O)NC1=O (stereo not given) | inactive |
| O=[N+]([O-])c1cccc(O)c1 | inactive |
| Nc1cc(Cl)ccc1O | inactive |
| COC(=O)C(c1ccccc1)C1CCCCN1 (stereo not given) | inactive |
| CCOP(=S)(OCC)Oc1nc(Cl)n(C(C)C)n1 | inactive |
| CC1=NNC(=O)N(/N=C/c2cccnc2)C1 | inactive |
| CC(C(O)c1ccccc1)N(C)C/C=C/c1ccccc1 (stereo not given) | inactive |
| Nc1cc2c3c(c1)C(c1ccccc1)=N[C@@H](NC(=O)c1cccnc1)C(=O)N3CC2 | inactive |
